Shown are actives, neighbours in structure and some others; about 3.5% of the full set was active somewhere.
FBW7 act: human FBW7 E3 ligase activation, primary screen; AlphaScreen FBW7–phospho-cyclin E peptide binding, activator screen; normalized activity (activation), % at 26.1 µM; hit rate 0.13% among 650,000; AID 1259310; in the data active = normalized activity above about 1.9%;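 also: purified mutant Fbw7 with reduced substrate affinity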
GPR151 activ: human GPR151 activation | Q8TDV0 | PathHunter beta-arrestin GPR151 cells, luminescence | hit rate 1% among 650,000 | activation, % at 11.2 µM; in the data active = activation above about 4.9%
MITF primary: blocks human microphthalmia-associated transcription factor; inhibition, % at 2.6 µM; O75030; hit rate 0.91% among 650,000; AlphaScreen MITF homodimerization, bead proximity signal; in the data active = inhibition above about 50%
Target sequence (O75030 whole entry, looked up): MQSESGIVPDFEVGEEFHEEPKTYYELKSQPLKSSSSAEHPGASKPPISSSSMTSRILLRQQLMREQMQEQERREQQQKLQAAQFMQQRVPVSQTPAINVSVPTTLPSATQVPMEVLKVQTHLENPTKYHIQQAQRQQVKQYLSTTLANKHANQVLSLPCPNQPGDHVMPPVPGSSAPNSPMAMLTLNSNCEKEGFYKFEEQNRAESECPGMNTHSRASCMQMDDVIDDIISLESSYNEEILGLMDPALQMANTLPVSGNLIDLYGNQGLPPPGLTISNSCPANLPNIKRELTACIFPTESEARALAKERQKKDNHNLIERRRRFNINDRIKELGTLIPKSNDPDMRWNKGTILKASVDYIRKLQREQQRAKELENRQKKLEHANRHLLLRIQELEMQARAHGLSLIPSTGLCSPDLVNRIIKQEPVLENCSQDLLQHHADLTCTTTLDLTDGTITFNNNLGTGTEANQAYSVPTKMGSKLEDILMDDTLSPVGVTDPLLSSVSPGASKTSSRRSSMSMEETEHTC
TEAD-YAP inh: TEAD-YAP interaction inhibition; HEK-TIYL cells, TEAD-Gal4/YAP UAS-luciferase luminescence; inhibition, % at 9.12 µM; hit rate 1.4% among 640,000; AID 1259422; in the data active = inhibition above about 32%
Hits are given with their value; i = inactive; nt = no result shown.

SMILES | FBW7 act | GPR151 activ | MITF primary | TEAD-YAP inh
O=C(CCl)N=c1sccn1Cc1ccccc1Cl | i | i | i | 39
O=C(Nc1cccnc1)c1ccc2c(c1)C(=O)N(C1CCCCC1)C2=O | i | i | i | i
CC(C(=O)O/N=C(\N)c1ccccc1)c1ccc([N+](=O)[O-])cc1 (configuration not stated) | i | i | i | i
Cc1cccc(C(=O)Nc2c(C(=O)N3CCCCC3)cnn2-c2ccccc2)c1 | i | i | i | i
COCCOC(=O)C1=C(C)NC2=C(C(=O)CC(c3ccccc3Cl)C2)C1c1cccs1 (configuration not stated) | i | i | i | i
CCCSc1nnc2c(n1)OC(c1c(C)[nH]n(-c3ccccc3)c1=O)Nc1ccccc1-2 (configuration not stated) | i | i | 61 | i
COc1ccc(-n2ncc3c(N4CCOCC4)ncnc32)cc1 | i | i | i | 91
CCOc1ccc(N2C(=O)NC(=O)/C(=C\c3cc(OC)c(OC)cc3OC)C2=O)cc1 | i | i | i | i
CCCCNc1nc2ccccc2n1CC(=O)N1CCOCC1 | i | i | i | i
CC1CCCN(c2cc(NCCO)c3c4c(onc24)-c2ccccc2C3=O)C1 (configuration not stated) | i | i | i | 34
COc1cc(Br)c(C2CC(=O)Nc3ccc4ccccc4c32)cc1OC (configuration not stated) | i | i | i | i
COc1ccc(COC(=O)c2c(SC)nsc2SC)cc1 | i | i | i | 37.9
CC(C)Oc1ccc(C(=O)Nc2sc3c(c2C#N)CCC3)cc1 | i | i | i | i
Oc1ccc(C2=Nn3c(nnc3-c3ccccc3O)SC2)cc1O | i | i | i | 41
O=C(CCCCCn1c(SCC(=O)NCC2CCCO2)nc2cc3c(cc2c1=O)OCO3)NCc1ccc2c(c1)OCO2 (configuration not stated) | i | i | i | i
CCOC(=O)c1c(C)[nH]c(-c2csc(N)n2)c1C | i | i | i | 32
N#CC1=C(N)Oc2c(ccc3ccccc23)C1c1cccc(F)c1 (configuration not stated) | i | i | i | i
CCCCNC(=O)C(=O)c1c(O)[nH]c2ccccc12 | i | i | i | i
C/C(CCl)=C(/C#N)c1nc2ccccc2s1 | i | i | i | i
O=C(O)c1ccc(N2N=C(c3ccccc3)/C(=C/c3ccco3)C2=O)cc1 | i | i | 70.0 | i
c1ccc(-c2nc(NCc3ccco3)cc(-c3cccnc3)n2)nc1 | i | i | i | i
O=C(/C=C/c1cccs1)NC1CCN(Cc2ccccc2)CC1 | i | i | i | i
Cc1c(NC(=O)CSc2ccccc2)c(=O)n(-c2ccccc2)n1C | i | i | i | i
COc1cc(Nc2nc(-c3ccc(C(N)=O)cc3)nc3c2ncn3C(C)C)cc(OC)c1OC | i | i | i | 41
COc1ccc(/C=N/NC(=O)CCC2(O)CCCC2)cc1OC | i | i | i | i
SMILES | FBW7 act | GPR151 activ | MITF primary | TEAD-YAP inh
CCC(=O)Nc1sc2c(c1C(N)=O)CCC2 | i | i | i | i
COC(=O)c1nc2n(n1)C(c1ccccc1)C=C(c1ccc(Cl)cc1)N2 (configuration not stated) | i | i | i | i
COc1ccc(OC)c(-n2c(C)cc(/C=C3/C(=N)N4C=CSC4=NC3=O)c2C)c1 | i | i | i | i
Cc1ccc(N/C(N)=N/c2nc(CSc3nnc(C)s3)cc(=O)[nH]2)c(C)c1 | i | i | i | 44.4
COc1cccc(Nc2nnc(Cc3ccccc3Cl)c(=O)[nH]2)c1 | i | i | i | 46
O=C(O)C1C2C=CC(O2)C1C(=O)Nc1ccc(Br)cc1 (configuration not stated) | i | i | i | i
Cc1ccc(-c2c3c(nc4sc(C(=O)Nc5ccccc5)c(N)c24)CCC3)cc1 | i | i | i | i
CCCN(CCC)C1=CC(=[N+]2CCCC2)CC(C)(C)C1 | i | i | i | 69
CCCCOc1ccccc1NC(=O)Nc1ccc(Br)cc1 | i | i | i | i
Cc1ccc2oc(-c3ccc(C(=O)Nc4ccc(NC(=O)C(C)(C)C)cc4)cc3)nc2c1 | i | i | i | i
Cc1ccnc(NC(c2cccs2)c2ccc3cccnc3c2O)c1 (configuration not stated) | i | i | i | 52
COc1ccc(-c2ccc(NCCCN(C)C)nc2)cc1 | i | i | i | i
Cc1ccc(C2=NS(=O)(=O)N(C)C(C(=O)NCC(C)C)=C2)cc1 | i | i | i | i
CC(=O)c1cccc(Nc2nc(-c3ccc(C(C)(C)C)cc3)nc3ccccc23)c1 | i | i | i | 58.9
CCC(=O)N(/C=C1\Sc2ccccc2C1=O)c1ccccc1OC | i | i | i | 83
CC(C)Cn1cc(C(=O)NCc2nc3ccccc3s2)c(=O)c(C(=O)NC(C)C)c1 | i | i | i | i
Cc1ccc(S(=O)(=O)NC(=O)Nc2nnc(C(F)(F)F)s2)cc1 | i | i | i | i
CCc1ccc(C2=NC(C)(CC)NC(c3cc(Cl)ccc3O)C2)cc1 (configuration not stated) | i | i | i | i
COc1ccc2c(c1)c(C)c(C)n2CCc1ccc(C)nc1 | i | i | i | 50
Cc1c(C(=O)Nc2cccc(F)c2)nnn1-c1ccccc1F | i | i | i | 43
COCCNc1ccc2ncc(-c3cccc(C(C)=O)c3)n2n1 | i | i | i | i
Cc1cc(C)c(NC(=O)c2ccc(Cl)cc2)c([N+](=O)[O-])c1 | i | i | i | 41.6
CCOc1ccc(C2C(C#N)=C(N)N(c3ccc(C)cc3)C3=C2C(=O)CCC3)cc1 (configuration not stated) | i | i | i | 57.1
OCCN1CCN(Cc2cccc(Oc3ccc(Cl)cc3)c2)CC1 | i | i | i | i
Cc1onc(-c2ccccc2)c1C(=O)Nc1sc2c(c1C#N)CCCC2 | i | i | i | 32
SMILES | FBW7 act | GPR151 activ | MITF primary | TEAD-YAP inh
COc1cccc(/C=N/Nc2cccc3cccnc23)c1 | i | i | i | 44.0
O=C1CCCN1CCn1cnc2c(NC3CC3)nc(Nc3ccc(N4CCOCC4)cc3)nc21 | i | i | i | i
Cc1ccc(N2C(=O)CSC2c2cccc([N+](=O)[O-])c2)cc1F (configuration not stated) | i | i | i | 34
CC(=O)Nc1ccc(NC(=O)C(NC(=O)C2CCCCC2)C(C)C)cc1 (configuration not stated) | i | i | i | i
CC1=C(C(=O)OCCOc2ccccc2)C(c2coc3ccc(Cl)cc3c2=O)C2=C(CCCC2=O)N1 (configuration not stated) | i | i | i | i
COc1ccc(-c2cc(C(=O)Nc3ccc(OC)cc3OC)no2)cc1 | i | i | i | i
COc1ccc(C2CC(c3c(O)cc(C)oc3=O)=Nc3ccccc3S2)cc1O (configuration not stated) | i | i | i | 62
COc1cc2nc(Nc3cnccn3)nc(Nc3cc(OC)c(OC)c(OC)c3)c2cc1OC | i | i | i | 32.7
COc1ccc(-c2cn3cccnc3n2)cc1NC(=O)COc1ccc(Cl)cc1 | i | i | i | i
O=C1C/C(=N\NC(=O)c2cc(-c3ccncc3)nc3ccccc23)c2ccccc21 | i | i | i | i
Cc1ccc(C(=O)N2CCN3C(=O)[C@@H]([C@H](C)O)NC(=O)[C@H]3C2)cc1 | i | i | i | i
COc1ccc(CN2Cc3cc(C)ccc3OC(C)C2)cc1O (configuration not stated) | i | i | i | 55
Cc1cc(C(=O)CSc2ncnc3sccc23)c(C)n1CC1CCCO1 (configuration not stated) | i | i | i | i
COc1ccc(O)c(/C=N/n2c(C)csc2=NC(C)C)c1 | i | i | i | 41
